Assay results from article PMC13423814.

Target: HSPA9 (UniProt P38646)
Conditions: DSSO, in cells

Chain of PPIF, P30405 (P30405 whole entry): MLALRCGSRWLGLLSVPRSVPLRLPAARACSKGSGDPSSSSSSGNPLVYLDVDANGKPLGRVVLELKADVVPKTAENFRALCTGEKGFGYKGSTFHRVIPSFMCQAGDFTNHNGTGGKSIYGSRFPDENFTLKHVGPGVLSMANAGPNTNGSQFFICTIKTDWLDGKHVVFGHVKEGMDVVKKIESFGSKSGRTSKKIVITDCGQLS
Chain of ETHE1, O95571 (O95571 whole entry): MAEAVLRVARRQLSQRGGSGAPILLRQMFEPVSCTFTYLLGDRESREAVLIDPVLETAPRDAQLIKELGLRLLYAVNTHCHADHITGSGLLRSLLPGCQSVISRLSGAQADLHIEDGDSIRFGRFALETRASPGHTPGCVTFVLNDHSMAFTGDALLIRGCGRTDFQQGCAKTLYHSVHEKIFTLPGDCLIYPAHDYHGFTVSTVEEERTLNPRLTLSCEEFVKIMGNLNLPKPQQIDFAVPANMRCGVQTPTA
Chain of PDHA1, P08559 (P08559 whole entry): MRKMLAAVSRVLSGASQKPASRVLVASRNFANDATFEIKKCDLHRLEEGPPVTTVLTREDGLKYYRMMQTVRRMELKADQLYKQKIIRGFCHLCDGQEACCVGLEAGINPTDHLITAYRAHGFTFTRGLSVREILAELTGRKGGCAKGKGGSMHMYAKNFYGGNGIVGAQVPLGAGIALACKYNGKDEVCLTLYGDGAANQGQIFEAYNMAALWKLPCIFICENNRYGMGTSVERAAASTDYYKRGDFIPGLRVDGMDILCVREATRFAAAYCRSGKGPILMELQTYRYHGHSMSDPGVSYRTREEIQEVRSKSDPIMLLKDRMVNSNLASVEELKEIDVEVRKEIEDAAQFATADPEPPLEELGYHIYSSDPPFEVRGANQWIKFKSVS
Chain of FH, P07954 (P07954 whole entry): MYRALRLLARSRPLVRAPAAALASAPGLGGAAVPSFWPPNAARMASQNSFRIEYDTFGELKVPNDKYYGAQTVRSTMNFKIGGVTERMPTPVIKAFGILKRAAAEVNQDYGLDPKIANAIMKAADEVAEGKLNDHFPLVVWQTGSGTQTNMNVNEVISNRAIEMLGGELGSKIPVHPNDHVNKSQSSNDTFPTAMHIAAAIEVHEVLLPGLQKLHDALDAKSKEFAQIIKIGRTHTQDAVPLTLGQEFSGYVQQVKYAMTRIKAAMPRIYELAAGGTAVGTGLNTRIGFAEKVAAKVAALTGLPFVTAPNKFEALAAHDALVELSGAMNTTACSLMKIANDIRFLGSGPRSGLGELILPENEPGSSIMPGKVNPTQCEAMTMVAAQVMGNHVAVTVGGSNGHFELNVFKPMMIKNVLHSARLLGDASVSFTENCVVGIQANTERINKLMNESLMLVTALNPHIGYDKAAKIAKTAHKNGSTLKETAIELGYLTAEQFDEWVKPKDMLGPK
Chain of ALDH1B1, P30837 (P30837 whole entry): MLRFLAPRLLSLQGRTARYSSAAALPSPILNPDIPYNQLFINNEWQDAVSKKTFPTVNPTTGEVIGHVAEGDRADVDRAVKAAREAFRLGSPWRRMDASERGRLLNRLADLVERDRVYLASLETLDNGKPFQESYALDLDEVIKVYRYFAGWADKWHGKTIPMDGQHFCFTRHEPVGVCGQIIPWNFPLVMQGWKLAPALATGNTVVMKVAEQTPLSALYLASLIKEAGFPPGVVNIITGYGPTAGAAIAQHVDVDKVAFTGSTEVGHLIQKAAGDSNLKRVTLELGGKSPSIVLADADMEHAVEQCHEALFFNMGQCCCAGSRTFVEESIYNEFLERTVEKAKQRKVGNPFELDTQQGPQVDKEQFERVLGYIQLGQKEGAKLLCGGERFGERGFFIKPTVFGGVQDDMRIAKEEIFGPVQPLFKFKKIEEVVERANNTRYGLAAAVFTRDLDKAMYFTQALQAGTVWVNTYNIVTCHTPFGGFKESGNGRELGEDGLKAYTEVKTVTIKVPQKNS
Chain of DUT, P33316 (P33316 whole entry): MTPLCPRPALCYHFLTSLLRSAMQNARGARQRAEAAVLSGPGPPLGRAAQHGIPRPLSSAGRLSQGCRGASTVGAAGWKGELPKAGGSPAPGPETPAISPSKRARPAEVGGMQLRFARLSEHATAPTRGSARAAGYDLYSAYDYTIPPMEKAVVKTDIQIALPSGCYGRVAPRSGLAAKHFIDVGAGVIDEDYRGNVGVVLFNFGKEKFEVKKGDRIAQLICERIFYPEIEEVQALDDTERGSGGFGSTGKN
Chain of ETFB, P38117 (P38117 whole entry): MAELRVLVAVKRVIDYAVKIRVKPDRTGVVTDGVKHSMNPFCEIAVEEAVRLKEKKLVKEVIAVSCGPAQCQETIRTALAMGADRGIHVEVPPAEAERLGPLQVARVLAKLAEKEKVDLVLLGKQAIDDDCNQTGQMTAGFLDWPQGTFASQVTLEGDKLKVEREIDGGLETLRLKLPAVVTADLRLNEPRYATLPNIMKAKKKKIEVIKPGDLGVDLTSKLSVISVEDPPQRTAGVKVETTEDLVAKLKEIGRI
Chain of LMNB2, Q03252 (Q03252 whole entry): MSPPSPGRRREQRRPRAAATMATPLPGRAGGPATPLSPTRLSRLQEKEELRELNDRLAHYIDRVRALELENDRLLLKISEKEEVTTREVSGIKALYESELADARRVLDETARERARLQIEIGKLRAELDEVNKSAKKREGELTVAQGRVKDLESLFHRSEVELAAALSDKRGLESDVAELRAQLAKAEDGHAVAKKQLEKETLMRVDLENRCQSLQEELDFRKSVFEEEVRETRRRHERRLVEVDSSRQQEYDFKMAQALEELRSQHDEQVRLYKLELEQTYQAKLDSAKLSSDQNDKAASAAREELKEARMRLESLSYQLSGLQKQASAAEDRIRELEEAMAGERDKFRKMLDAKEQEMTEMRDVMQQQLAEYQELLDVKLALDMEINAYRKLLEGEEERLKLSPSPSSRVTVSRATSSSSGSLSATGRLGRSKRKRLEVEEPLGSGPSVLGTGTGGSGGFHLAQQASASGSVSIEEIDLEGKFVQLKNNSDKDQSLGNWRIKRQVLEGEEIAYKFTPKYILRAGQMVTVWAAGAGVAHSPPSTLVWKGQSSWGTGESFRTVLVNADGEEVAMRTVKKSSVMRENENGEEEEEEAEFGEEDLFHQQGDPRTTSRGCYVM
Chain of TIMM44, O43615 (O43615 whole entry): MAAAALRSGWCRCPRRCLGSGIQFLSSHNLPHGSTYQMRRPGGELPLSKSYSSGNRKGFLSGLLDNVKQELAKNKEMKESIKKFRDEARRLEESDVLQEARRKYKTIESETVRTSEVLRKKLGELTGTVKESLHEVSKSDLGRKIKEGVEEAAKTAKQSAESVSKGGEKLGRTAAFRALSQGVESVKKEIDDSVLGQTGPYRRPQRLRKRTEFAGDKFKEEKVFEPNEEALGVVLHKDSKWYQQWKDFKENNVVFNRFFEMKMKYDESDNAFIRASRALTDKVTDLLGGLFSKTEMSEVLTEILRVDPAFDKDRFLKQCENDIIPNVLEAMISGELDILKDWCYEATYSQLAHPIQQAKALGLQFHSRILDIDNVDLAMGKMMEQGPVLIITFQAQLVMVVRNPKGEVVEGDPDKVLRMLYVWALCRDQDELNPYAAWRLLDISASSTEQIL
Chain of PRDX3, P30048 (P30048 whole entry): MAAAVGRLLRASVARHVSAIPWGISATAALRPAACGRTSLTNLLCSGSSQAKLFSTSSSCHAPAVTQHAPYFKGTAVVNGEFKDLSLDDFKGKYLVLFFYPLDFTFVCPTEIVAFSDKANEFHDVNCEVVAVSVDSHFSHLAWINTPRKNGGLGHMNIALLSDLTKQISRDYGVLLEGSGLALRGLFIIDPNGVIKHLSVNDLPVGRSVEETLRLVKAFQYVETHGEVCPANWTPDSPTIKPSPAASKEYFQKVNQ
Chain of LMNA, P02545 (P02545 whole entry): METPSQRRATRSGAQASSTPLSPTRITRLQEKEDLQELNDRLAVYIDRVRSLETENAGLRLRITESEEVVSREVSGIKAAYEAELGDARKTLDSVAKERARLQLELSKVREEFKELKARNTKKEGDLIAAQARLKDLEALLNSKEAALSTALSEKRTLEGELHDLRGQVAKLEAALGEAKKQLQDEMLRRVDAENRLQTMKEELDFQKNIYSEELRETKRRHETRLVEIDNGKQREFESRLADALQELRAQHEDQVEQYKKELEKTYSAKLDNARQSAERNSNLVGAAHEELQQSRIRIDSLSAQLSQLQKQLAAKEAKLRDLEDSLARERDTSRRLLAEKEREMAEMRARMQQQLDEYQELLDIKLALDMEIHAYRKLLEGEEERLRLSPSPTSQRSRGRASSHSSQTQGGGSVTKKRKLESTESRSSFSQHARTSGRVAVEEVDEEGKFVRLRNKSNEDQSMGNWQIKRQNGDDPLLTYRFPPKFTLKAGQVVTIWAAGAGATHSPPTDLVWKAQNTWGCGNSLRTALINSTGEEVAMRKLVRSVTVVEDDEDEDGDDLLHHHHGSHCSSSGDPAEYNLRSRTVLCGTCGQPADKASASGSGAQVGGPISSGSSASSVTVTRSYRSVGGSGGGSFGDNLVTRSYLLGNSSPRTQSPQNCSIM
Chain of NDUFS3, O75489 (O75489 whole entry): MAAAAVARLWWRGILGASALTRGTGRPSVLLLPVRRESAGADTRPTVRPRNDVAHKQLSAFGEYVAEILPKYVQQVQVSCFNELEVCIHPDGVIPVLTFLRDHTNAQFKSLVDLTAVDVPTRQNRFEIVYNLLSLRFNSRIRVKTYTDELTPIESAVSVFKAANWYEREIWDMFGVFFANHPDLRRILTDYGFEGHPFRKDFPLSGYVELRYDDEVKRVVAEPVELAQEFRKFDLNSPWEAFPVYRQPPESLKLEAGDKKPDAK

With NDUFS3, O75489 as the substance, how does the cross-linked residues read?
Its cross-linked residues is “K259 - K625”.

For LETM1, O95202, which cross-linked residues is on record?
Its cross-linked residues is “K587 - K625”.

For ETFB, P38117, which cross-linked residues is on record?
Its cross-linked residues is “K238 - K625”.

For TIMM44, O43615, which cross-linked residues is on record?
The cross-linked residues was “S185 - K671”.

DUT, P33316 was tested. Which cross-linked residues did it give?
Its cross-linked residues is “S101 - K625”.

Target: LBR (UniProt Q14739)
Conditions: DSSO, in cells

With LMNB2, Q03252 as the substance, how does the cross-linked residues read?
Its cross-linked residues is “K186 - K190”.

LMNA, P02545 was tested. Which cross-linked residues did it give?
Its cross-linked residues is “K420 - K107”.

For H4C1, P62805, which cross-linked residues is on record?
The cross-linked residues was “K9 - K107”.

Target: MDH2 (UniProt P40926)
Conditions: DSSO, in cells

With FH, P07954 as the substance, how does the cross-linked residues read?
The cross-linked residues was “K223 - K239”.

With PPIF, P30405 as the substance, how does the cross-linked residues read?
The cross-linked residues was “K190 - K239”.

For ALDH2, P05091, which cross-linked residues is on record?
Its cross-linked residues is “K378 - K239”.

For ETHE1, O95571, which cross-linked residues is on record?
Its cross-linked residues is “K66 - K239”.

How did the cross-linked residues turn out when PRDX3, P30048 was run?
Its cross-linked residues is “K149 - K239”.

With CS, O75390 as the substance, how does the cross-linked residues read?
The cross-linked residues was “K321 - K239”.

With PDHA1, P08559 as the substance, how does the cross-linked residues read?
Its cross-linked residues is “K313 - K239”.

With ALDH1B1, P30837 as the substance, how does the cross-linked residues read?
Its cross-linked residues is “K429 - K239”.
